Several values for one entry are separate records, joined by “and”; a condition that tells them apart may be missing. Identical values can stand only once. Records with an inconclusive call do not appear. Activity calls are given as the source filed them. Rule for the calls, unless noted: active = hit-call score of the fitted dose curve at least 0.9, where 1 is the maximum; inactive = score below 0.9.
How the values were obtained:
[1] = target: Retinoic acid receptor RXR-alpha (Homo sapiens) (UniProt P19793); test: ATG_RXRa_TRANS: Attagene TRANS-FACTORIAL HepG2 Assay for human Retinoid X Receptor alpha (RXRa) (AID 2283012; active = hit-call score of the fitted dose curve at least 0.9, where 1 is the maximum)
In short: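 HepG2 cells transiently transfected with multiplexed GAL4-UAS reporter units and chimeric NR-GAL4 fusions, dosed 24 h. Reporter mRNA measured by RT-PCR, FAM labelling, HpaI digestion and capillary electrophoresis; gain-of-signal fitted relative to DMSO baseline.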

[2] = target: human Retinoid X Receptor beta (RXRb), RXRB (gene 6257) (UniProt P28702); test: ATG_RXRb_TRANS: Attagene TRANS-FACTORIAL HepG2 Assay for human Retinoid X Receptor beta (RXRb) (AID 2283013; active = hit-call score of the fitted dose curve at least 0.9, where 1 is the maximum)
In short: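 HepG2 cells transiently transfected with multiplexed reporter units driven by GAL4-UAS and exogenous chimeric NR-Gal4 proteins; treated 24 h. Reporter mRNA measured by RT-PCR, 6-FAM labelling and capillary electrophoresis; gain-of-signal fitted versus DMSO baseline.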

[3] = target: human Vitamin D Receptor (VDR), VDR (gene 7421) (UniProt P11473); test: ATG_VDR_TRANS: Attagene TRANS-FACTORIAL HepG2 Assay for human Vitamin D Receptor (VDR) (AID 2283022; active = hit-call score of the fitted dose curve at least 0.9, where 1 is the maximum)
In short: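 HepG2 cells were transiently transfected with multiple GAL4-UAS reporter units, so signal reflects exogenous chimeric receptor-Gal4 activity. After 24 h compound exposure, reporter mRNA was measured by RT-PCR, fluorescent labelling and capillary electrophoresis, fitted for gain of signal versus DMSO.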

[4] = read-out: E-selectin (Homo sapiens) (UniProt P16581); test: BSK_3C_Eselectin: BioMAP Diversity Plus: 3C Assay for Eselectin Biomarker Activity (AID 2283015); settings: primary human endothelial cells (HUVEC); actives raise or lower the signal
In short: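 Primary human umbilical vein endothelial cells (3C system) were dosed with chemical and cell-surface E-selectin measured by ELISA 24 h later. Bidirectional curve fitting used DMSO as negative control and baseline.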

[5] = read-out: Interleukin-1 alpha (IL1a), IL1A (gene 3552); test: BSK_BE3C_IL1a: BioMAP Diversity Plus: BE3C Assay for Interleukin-1 alpha (IL1a) Biomarker Activity (AID 2283016); settings: primary human bronchial epithelial cells; actives raise or lower the signal
In short: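 Human primary bronchial epithelial cells (BE3C system) were dosed with compound and IL-1a measured by ELISA 24 h later. Activity was fitted bidirectionally against DMSO baseline; cytotoxicity was tracked in parallel cultures by SRB total-protein staining.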

[6] = read-out: Monocyte Chemoattractant Protein-1 (MCP1), CCL2 (gene 6347); test: BSK_3C_MCP1: BioMAP Diversity Plus: 3C Assay for Monocyte Chemoattractant Protein-1 (MCP1) Biomarker Activity (AID 2283017); settings: primary human endothelial cells (HUVEC); actives raise or lower the signal
In short: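 Primary human umbilical vein endothelial cells (3C system) were exposed to test chemical for 24 h, after which MCP-1 was quantified by ELISA. Activity was fitted bidirectionally against DMSO as negative control and baseline.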

[7] = read-out: Monocyte Chemoattractant Protein-1 (MCP1), CCL2 (gene 6347); test: BSK_4H_MCP1: BioMAP Diversity Plus: 4H Assay for Monocyte Chemoattractant Protein-1 (MCP1) Biomarker Activity (AID 2283018); settings: primary human endothelial cells (HUVEC); actives raise or lower the signal
In short: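 Human umbilical vein endothelial cells (4H system) dosed with chemical; MCP-1 measured by ELISA 24 h after dosing. Bidirectional curve fitting against DMSO negative control as baseline; parallel SRB total-protein staining tracks overt cytotoxicity.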

[8] = read-out: Human Leukocyte Antigen - DR isotype (HLADR), HLA-DRA (gene 3122); test: BSK_3C_HLADR: BioMAP Diversity Plus: 3C Assay for Human Leukocyte Antigen - DR isotype (HLADR) Biomarker Activity (AID 2283019); settings: primary human endothelial cells (HUVEC); actives raise or lower the signal
In short: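 Primary human umbilical vein endothelial cells (3C system) were dosed with compound and cell-surface HLA-DR was quantified by ELISA at 24 h. Activity was fitted bidirectionally against DMSO as negative control and baseline.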

[9] = read-out: Interleukin-8 (IL8), CXCL8 (gene 3576); test: BSK_3C_IL8: BioMAP Diversity Plus: 3C Assay for Interleukin-8 (IL8) Biomarker Activity (AID 2283020); settings: primary human endothelial cells (HUVEC); actives raise or lower the signal
In short: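 Primary human umbilical vein endothelial cells (3C system) were exposed to test chemical for 24 h, then IL-8 was quantified by ELISA. Responses were fitted bidirectionally against DMSO vehicle as baseline.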

[10] = read-out: Monokine induced gamma interferon (MIG), CXCL9 (gene 4283); test: BSK_3C_MIG: BioMAP Diversity Plus: 3C Assay for Monokine induced gamma interferon (MIG) Biomarker Activity (AID 2283021); settings: primary human endothelial cells (HUVEC); actives raise or lower the signal;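 for AC50: MIG protein level measured by immunoassay in the treated endothelial cultures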
In short: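 Primary human umbilical vein endothelial cells in the 3C system were exposed to chemical for 24 h, after which MIG was quantified by ELISA. Activity was fitted bidirectionally against DMSO as negative control and baseline.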

[11] = BSK_3C_SRB: Viability Assessment in the BioMAP Diversity Plus: 3C Assay (AID 2283023); settings: primary human endothelial cells (HUVEC);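 note: fitted both ways against DMSO so a hit may be signal rise or drop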
In short: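 Primary human umbilical vein endothelial cells in the 3C system were read 24 h after compound dosing. Total protein was stained with 0.1% sulforhodamine B after 10% TCA fixation and read at 560 nm, with bidirectional fitting against DMSO as baseline.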

[12] = read-out: Matrix Metallopeptidase 1 (MMP1), MMP1 (gene 4312); test: BSK_BE3C_MMP1: BioMAP Diversity Plus: BE3C Assay for Matrix Metallopeptidase 1 (MMP1) Biomarker Activity (AID 2283024); settings: primary human bronchial epithelial cells; actives raise or lower the signal
In short: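 Primary human bronchial epithelial cells were dosed with test chemicals, and MMP1 levels were measured by ELISA 24 h later. Data were fitted bidirectionally against DMSO as the negative control and activity baseline.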

[13] = BSK_3C_Vis: BioMAP Diversity Plus: 3C Assay for Morphology Visualization (AID 2283025); settings: primary human endothelial cells (HUVEC);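 note: fitted both ways so gain or loss versus DMSO counts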
In short: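 Human umbilical vein endothelial cells in the 3C system were imaged by light microscopy 24 h after chemical dosing to record cell morphology. Activity was fitted bidirectionally against DMSO as negative control and baseline; the endpoint serves as a background control.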

[14] = read-out: Pselectin, SELP (gene 6403); test: BSK_4H_Pselectin: BioMAP Diversity Plus: 4H Assay for Pselectin Biomarker Activity (AID 2283026); settings: primary human endothelial cells (HUVEC); actives raise or lower the signal
In short: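 Primary human umbilical vein endothelial cells were exposed to test chemical for 24 h, then cell-surface P-selectin was quantified by ELISA. Activity was fitted bidirectionally against DMSO as negative control and baseline.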

[15] = BSK_4H_SRB: Viability Assessment in the BioMAP Diversity Plus: 4H Assay (AID 2283027); settings: primary human endothelial cells (HUVEC);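 note: cells exposed to compound for 24 h before staining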;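 for AC50: curves fitted both ways versus DMSO so AC50 may be loss or gain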
In short: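 Human umbilical vein endothelial cells were dosed with chemical and, after 24 h, fixed with 10% TCA, stained with 0.1% sulforhodamine B, and read at 560 nm to give total protein as a cytotoxicity measure. Bidirectional fitting relative to DMSO control.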

[16] = BSK_BE3C_SRB: Viability Assessment in the BioMAP Diversity Plus: BE3C Assay (AID 2283028); settings: primary human bronchial epithelial cells;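 for AC50: fitted both ways so AC50 may mark signal gain or loss versus DMSO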
In short: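 Human primary bronchial epithelial cells were exposed to test chemicals for 24 h. Total protein in parallel cultures was then measured by staining with 0.1% sulforhodamine B after 10% TCA fixation, with absorbance read at 560 nm. Activity was fitted bidirectionally against DMSO.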

[17] = read-out: Thrombomodulin, THBD (gene 7056); test: BSK_3C_Thrombomodulin: BioMAP Diversity Plus: 3C Assay for Thrombomodulin Biomarker Activity (AID 2283029); settings: primary human endothelial cells (HUVEC); actives raise or lower the signal
In short: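 Primary human umbilical vein endothelial cells (3C system) were exposed to chemical for 24 h, then thrombomodulin levels were measured by ELISA. Activity was fitted bidirectionally against the DMSO negative control as baseline.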

[18] = target: human Thyroid Receptor alpha (THRa1), THRA (gene 7067) (UniProt P10827); test: ATG_THRa1_TRANS: Attagene TRANS-FACTORIAL HepG2 Assay for human Thyroid Receptor alpha (THRa1) (AID 2283014; active = hit-call score of the fitted dose curve at least 0.9, where 1 is the maximum)
In short: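 HepG2 cells transiently transfected with multiplexed GAL4-UAS reporter units for exogenous chimeric THRa1-Gal4; reporter mRNA measured 24 h after dosing by RT-PCR, 6-FAM labelling, HpaI digestion and capillary electrophoresis. Gain-of-signal fitted versus DMSO baseline.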

Measured: AC50

human Retinoid X Receptor beta (RXRb), RXRB (gene 6257), sequence (P28702 whole entry, looked up, the tested form may be a part): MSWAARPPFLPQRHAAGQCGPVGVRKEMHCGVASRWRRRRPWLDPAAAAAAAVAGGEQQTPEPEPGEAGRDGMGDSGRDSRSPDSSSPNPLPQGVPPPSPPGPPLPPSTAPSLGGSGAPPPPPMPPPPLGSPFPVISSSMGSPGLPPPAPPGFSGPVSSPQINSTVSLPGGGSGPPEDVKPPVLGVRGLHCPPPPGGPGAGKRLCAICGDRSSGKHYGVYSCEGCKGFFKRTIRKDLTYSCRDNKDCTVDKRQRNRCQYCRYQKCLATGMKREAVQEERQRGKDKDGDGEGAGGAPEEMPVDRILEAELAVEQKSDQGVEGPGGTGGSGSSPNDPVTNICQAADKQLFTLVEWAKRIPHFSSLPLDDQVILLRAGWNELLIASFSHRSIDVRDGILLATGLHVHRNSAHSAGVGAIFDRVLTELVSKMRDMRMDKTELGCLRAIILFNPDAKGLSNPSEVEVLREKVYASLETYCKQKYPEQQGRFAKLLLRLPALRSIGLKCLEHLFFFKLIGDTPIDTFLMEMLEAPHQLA
human Thyroid Receptor alpha (THRa1), THRA (gene 7067), sequence (P10827 whole entry, looked up, the tested form may be a part): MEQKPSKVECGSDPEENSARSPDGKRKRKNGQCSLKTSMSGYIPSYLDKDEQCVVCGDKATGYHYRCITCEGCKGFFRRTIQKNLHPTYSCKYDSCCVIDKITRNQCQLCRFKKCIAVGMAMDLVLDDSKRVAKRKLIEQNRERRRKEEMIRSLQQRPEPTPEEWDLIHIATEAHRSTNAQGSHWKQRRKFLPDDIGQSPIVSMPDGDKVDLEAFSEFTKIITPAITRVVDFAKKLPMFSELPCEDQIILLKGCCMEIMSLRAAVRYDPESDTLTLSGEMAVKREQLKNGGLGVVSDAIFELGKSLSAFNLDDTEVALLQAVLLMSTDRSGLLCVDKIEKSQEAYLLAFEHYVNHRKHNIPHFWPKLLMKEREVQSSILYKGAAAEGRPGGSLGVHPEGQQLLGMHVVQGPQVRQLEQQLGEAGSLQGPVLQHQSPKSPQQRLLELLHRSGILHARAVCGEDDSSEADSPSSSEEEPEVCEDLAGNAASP
human Vitamin D Receptor (VDR), VDR (gene 7421), sequence (P11473 whole entry, looked up, the tested form may be a part): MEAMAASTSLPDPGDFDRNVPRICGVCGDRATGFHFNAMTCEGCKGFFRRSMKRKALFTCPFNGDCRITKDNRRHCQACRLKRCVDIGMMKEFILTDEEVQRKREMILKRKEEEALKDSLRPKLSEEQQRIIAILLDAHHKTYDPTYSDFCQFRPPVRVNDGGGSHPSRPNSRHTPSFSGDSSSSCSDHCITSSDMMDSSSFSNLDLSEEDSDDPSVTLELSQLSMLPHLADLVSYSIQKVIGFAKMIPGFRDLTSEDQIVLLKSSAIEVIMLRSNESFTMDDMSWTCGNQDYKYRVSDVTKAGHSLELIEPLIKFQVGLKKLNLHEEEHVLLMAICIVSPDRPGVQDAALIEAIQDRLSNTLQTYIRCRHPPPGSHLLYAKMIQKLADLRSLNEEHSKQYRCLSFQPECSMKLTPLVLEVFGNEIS
Retinoic acid receptor RXR-alpha (Homo sapiens), sequence (P19793 whole entry, looked up, the tested form may be a part): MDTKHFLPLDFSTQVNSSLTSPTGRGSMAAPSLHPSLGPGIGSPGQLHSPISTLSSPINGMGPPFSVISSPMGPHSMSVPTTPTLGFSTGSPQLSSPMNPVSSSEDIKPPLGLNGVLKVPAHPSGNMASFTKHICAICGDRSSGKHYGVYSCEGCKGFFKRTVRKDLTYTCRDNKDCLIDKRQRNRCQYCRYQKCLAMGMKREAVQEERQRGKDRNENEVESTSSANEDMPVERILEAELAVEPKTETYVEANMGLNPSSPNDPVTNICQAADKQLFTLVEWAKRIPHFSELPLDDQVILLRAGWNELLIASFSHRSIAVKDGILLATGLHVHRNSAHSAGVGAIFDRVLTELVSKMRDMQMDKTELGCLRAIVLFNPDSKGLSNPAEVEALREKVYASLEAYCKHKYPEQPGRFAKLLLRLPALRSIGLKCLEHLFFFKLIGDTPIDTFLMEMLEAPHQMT
E-selectin (Homo sapiens), sequence (P16581 whole entry, looked up): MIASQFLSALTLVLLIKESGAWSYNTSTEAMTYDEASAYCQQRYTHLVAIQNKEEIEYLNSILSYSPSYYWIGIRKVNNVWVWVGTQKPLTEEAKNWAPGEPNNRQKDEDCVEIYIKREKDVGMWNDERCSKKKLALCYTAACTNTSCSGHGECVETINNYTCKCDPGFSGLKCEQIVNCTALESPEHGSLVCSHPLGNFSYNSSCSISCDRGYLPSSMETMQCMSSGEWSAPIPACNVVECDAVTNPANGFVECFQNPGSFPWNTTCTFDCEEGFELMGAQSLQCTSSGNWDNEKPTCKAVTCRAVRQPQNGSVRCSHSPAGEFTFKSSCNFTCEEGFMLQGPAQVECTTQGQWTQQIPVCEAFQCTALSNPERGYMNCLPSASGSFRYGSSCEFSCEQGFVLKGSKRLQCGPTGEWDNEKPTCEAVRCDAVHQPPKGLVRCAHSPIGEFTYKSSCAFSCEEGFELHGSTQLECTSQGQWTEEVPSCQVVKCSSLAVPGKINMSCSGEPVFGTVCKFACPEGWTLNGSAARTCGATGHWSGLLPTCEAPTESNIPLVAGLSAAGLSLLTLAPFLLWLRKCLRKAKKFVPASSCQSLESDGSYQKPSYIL

CCOC(=O)c1ccc(C)cc1
inactive: [1] | [2] | [3]

N#Cc1ccc(C(c2ccc(C#N)cc2)n2cncn2)cc1
inactive: [1] | [2] | [3]

COc1ccc(C(=O)c2ccccc2)c(O)c1
active: [2] 28.7 µM | [6] 185 nM | [8] 27.8 µM | [11] 4.55 µM
not listed: [3] | [18]
inactive: all other assays above

C=C[Si](OCCOC)(OCCOC)OCCOC
inactive: [1] | [18] | [3]

Clc1cc(Cl)c(Cl)c(Cl)c1Cl
active: [2] 21.2 µM | [5] 20 µM | [8] 20 µM | [14] 34.7 µM
not listed: [17]
inactive: all other assays above

CCCC/C=C/C=C\C=O
inactive: [1] | [18]

O=C(O)/C=C/c1ccccc1
active: [2] 121 µM
inactive: [1] | [18] | [3]

C=CC(=O)OCCCCCCCC(C)C
active: [4] 20 µM | [5] 0.719 µM | [17] 6.25 µM
not listed: [18]
inactive: all other assays above

COC(OC)(C(=O)c1ccccc1)c1ccccc1
active: [7] 16 nM | [9] 16 nM
not listed: [17] | [18]
inactive: all other assays above

c1ccc(Nc2cccc3ccccc23)cc1
active: [1] 43.4 µM | [2] 11.9 µM | [4] 31.5 µM and 31.6 µM | [5] 23.8 µM and 28.6 µM | [6] 33.1 µM and 33.6 µM | [7] 26.1 µM and 21.6 µM | [8] 38.7 µM and 29.6 µM | [9] 27.6 µM and 24.6 µM | [10] 36.5 µM and 31.8 µM | [11] 31.8 µM and 34 µM | [12] 8.87 µM and 4.89 µM | [14] 35.2 µM and 33 µM | [15] 33.3 µM and 35.6 µM | [16] 27.4 µM and 28.4 µM
inactive: [18] | [17]

C=CC(=O)OCCCCCCOC(=O)C=C
active: [4] 6.59 µM | [5] 10 µM | [6] 20000 nM | [7] 9960 nM | [8] 4.69 µM | [9] 12300 nM | [10] 20 µM | [11] 20 µM | [13] 12.9 µM | [14] 10.3 µM | [15] 20 µM
inactive: [1] | [2] | [18] | [3] | [12] | [16]

CCCCOCC(C)O (stereo unspecified)
inactive: [1] | [2] | [18] | [3]

C=CCOC(=O)c1ccc(C(=O)OCC=C)c(C(=O)OCC=C)c1
inactive: [1] | [2] | [18] | [3]

CC(C)c1cc(C(C)C)cc(C(C)C)c1
active: [1] 6.06 µM | [2] 0.399 µM
inactive: [3]

COc1cc(O)c(C(=O)c2ccccc2)cc1S(=O)(=O)O
inactive: [1] | [2] | [3]

Cc1c[nH]c(=O)[nH]c1=O
inactive: [1] | [2] | [18] | [3]

CCCCCCCCCCCCc1ccc(O)cc1
active: [2] 3.36 µM
inactive: [1] | [18] | [3]

CC(=O)OCCc1ccccc1
inactive: [1] | [2] | [18] | [3]

CC(=O)OCC=C(C)C
inactive: [1] | [2] | [18] | [3]

O=C(O[C@@H]1Cc2c(O)cc(O)cc2O[C@@H]1c1cc(O)c(O)c(O)c1)c1cc(O)c(O)c(O)c1
inactive: [1] | [2] | [18] | [3]

CCCCCCCCCC(C)=O
inactive: [1] | [2] | [18] | [3]

CC1CCC(C(C)(C)S)C(=O)C1 (stereo unspecified)
inactive: [1] | [2] | [18] | [3]

Cc1noc(NS(=O)(=O)c2ccc(N)cc2)c1C
inactive: [1] | [18]

O=C(Nc1ccccc1)c1cc(Cl)ccc1O
inactive: [1] | [2] | [18] | [3]

CCCCCC1=CCCC1=O
active: [8] 20 µM | [12] 16 nM
not listed: [17] | [18]
inactive: all other assays above

CCOC(=O)[C@H](O)[C@@H](O)C(=O)OCC
inactive: [1] | [2] | [18] | [3]

CCCCc1ccc(Cl)cc1
inactive: [1] | [2] | [3]

CCCCC1C(=O)N(c2ccccc2)N(c2ccccc2)C1=O
inactive: [17]

Reference: PubChem BioAssay (EPA / NIEHS)
